Experimental findings from article PMC7819943, “Rice protein-binding microarrays: a tool to detect cis-acting elements near promoter regions in rice” are described below.

In all, about 39,000 sequences were measured (“fluorescence intensity (a.u.)”: median about 4,300, highest 2% from about 39,000 on). The sample holds the highest values, similar sequences and a random draw of the others, so the mix is not that of the screen.

For the test, the target named is T1, OsSMF1 (Oryza sativa, UniProt Q6ZLB0 1-436).
T1 sequence: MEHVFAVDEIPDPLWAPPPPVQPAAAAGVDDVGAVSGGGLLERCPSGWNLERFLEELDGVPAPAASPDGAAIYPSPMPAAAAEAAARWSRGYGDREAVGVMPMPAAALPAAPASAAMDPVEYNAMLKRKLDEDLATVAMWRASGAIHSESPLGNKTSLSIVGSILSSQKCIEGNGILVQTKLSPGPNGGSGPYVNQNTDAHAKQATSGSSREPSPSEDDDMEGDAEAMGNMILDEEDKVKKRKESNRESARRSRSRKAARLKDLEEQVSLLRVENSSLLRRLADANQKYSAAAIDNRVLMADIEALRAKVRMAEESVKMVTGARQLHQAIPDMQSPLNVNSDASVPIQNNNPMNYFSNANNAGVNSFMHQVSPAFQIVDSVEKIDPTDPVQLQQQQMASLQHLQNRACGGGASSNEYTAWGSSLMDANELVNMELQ
The experiment in a line: protein-binding microarray (RPBM); PBS, 2% BSA, 51.3 ng/ul salmon testes DNA, 50 uM zinc acetate, 200 nM TF, 25 C, 1 h; high values mean tight binding. Conditions: protein: recombinant; tags: N-terminal polyhistidine and DsRed monomer fusion (pET32a); chain copies: 2; label: CyDye5-dUTP incorporated in the synthesized complementary strand; 3' TTTTT single-stranded linker to array surface; dsDNA, one strand shown. The essentials:
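Binding signal here means per-feature fluorescence intensity in arbitrary units. The values were read on an Axon 4000B scanner after a custom Agilent array, double-stranded by primer extension with Cy5-dUTP, was incubated with 200 nM protein at 25 °C for 1 h in PBS with 2% BSA, salmon testes DNA and 50 µM zinc acetate, then washed. The proteins were transcription factors with an N-terminal polyhistidine tag and DsRed, expressed in E. coli BL21-CodonPlus and purified on Ni–NTA.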
Regarding “GTAAATTTCATAAAATCCCACGTATTATGATTCAAATTGCCGGAGTCACCTAGTGCAG”, the binding signal was 5110 fluorescence intensity (a.u.).

With “TTACATACTGTATCATACTGACGTCAACGTATAATATTCCCGGAGTCACCTAGTGCAG”, the binding signal is 8340 fluorescence intensity (a.u.).

As for “TGATTATTTGTGAAATAAAATGAGATAAAATGTGATTTTACGGAGTCACCTAGTGCAG”, the binding signal was 28600 fluorescence intensity (a.u.).

Consider “GCATGCGGGATAGGAGCTTGACTAGCATGACGAGGCAGAACGGAGTCACCTAGTGCAG”, for which the binding signal was 5890 fluorescence intensity (a.u.).

Turning to “GTTTGCGAGGAATAGCGGGAACGATCCGCGCCACCACGAACGGAGTCACCTAGTGCAG”, the binding signal was 18000 fluorescence intensity (a.u.).

“TTCGTCATAGTGTGGAACGACACATCATGAAGATTAGAGACGGAGTCACCTAGTGCAG”: the binding signal was 3630 fluorescence intensity (a.u.).

Regarding “ACACATGCTTCAAGTGGCTAAGAGGGCATCCTCCCTTTTACGGAGTCACCTAGTGCAG”, the binding signal is 16000 fluorescence intensity (a.u.).

Turning to “CAACGGCTATGAGCTGTCACACACTCACAGTAGTACTCCGCGGAGTCACCTAGTGCAG”, the binding signal is 3850 fluorescence intensity (a.u.).

In the case of “TACTACTTCCGATCAGAGCCATACCAATGCCACGACACGACGGAGTCACCTAGTGCAG”, the binding signal is 4090 fluorescence intensity (a.u.).

As for “TTTAATTCAAATGCCACCTAAGCACCACGTCAGCGAAACCCGGAGTCACCTAGTGCAG”, the binding signal was 42600 fluorescence intensity (a.u.).

For “TAACATCATGTCTAGTTTGTTACCCTATCAAGACTAAAACCGGAGTCACCTAGTGCAG”, the binding signal was 42600 fluorescence intensity (a.u.).

For “CCACCAGCCCGGTGGGATCCCGCCACGTCAGCGTGACCCGCGGAGTCACCTAGTGCAG”, the binding signal is 22600 fluorescence intensity (a.u.).

Take “TTCTTCTTCTATTCCACGTCCACGTGTATGGCCAGGAGTTCGGAGTCACCTAGTGCAG”: the binding signal was 16100 fluorescence intensity (a.u.).

On to “TGTTAAATTCGTCTCGCAAAATAGCCTAAGGGTTATAGAACGGAGTCACCTAGTGCAG”, for which the binding signal was 40500 fluorescence intensity (a.u.).

Regarding “GTGCCTCCGTAGCAATGCCACGTCAGCATATGGAGCGGGTCGGAGTCACCTAGTGCAG”, the binding signal is 44600 fluorescence intensity (a.u.).

Turning to “TTCGTGTGCCTAGGAAAATGGTATCCAAACCCCTCAAAATCGGAGTCACCTAGTGCAG”, the binding signal is 4190 fluorescence intensity (a.u.).

“GACTTGCGGCCACGGAGTCAGGGCCGTGCACGTGGAGGTACGGAGTCACCTAGTGCAG”: the binding signal was 4910 fluorescence intensity (a.u.).

Consider “TCCCGCATGTGTTGTGTGATGTGTCTCGTCTCCGCCACCACGGAGTCACCTAGTGCAG”, for which the binding signal is 7960 fluorescence intensity (a.u.).

“GCACCGGTTTTGATAGTTGAGGGACTTGTTGTATCTGGTTCGGAGTCACCTAGTGCAG”: the binding signal was 29200 fluorescence intensity (a.u.).

Consider “CAAACCCTAGCTCATATGGTTGTAGTCTTAGCTACTATCACGGAGTCACCTAGTGCAG”, for which the binding signal is 50500 fluorescence intensity (a.u.).

In the case of “GACCCTGCCGCCCTCCATTTGGGCGGCAAGCTGACGTGGCCGGAGTCACCTAGTGCAG”, the binding signal is 32700 fluorescence intensity (a.u.).

As for “AGATAATCCATAATAATAATTAGCTTAATAATCTAAATCACGGAGTCACCTAGTGCAG”, the binding signal is 27300 fluorescence intensity (a.u.).

Turning to “GGGATAGCAGGACACGTGTGTATAGCTGCTGCGCCTGCCTCGGAGTCACCTAGTGCAG”, the binding signal was 9260 fluorescence intensity (a.u.).

For “GAAGTGGCGGCCCTTGGCGGAGAGAATGGCATGGCGAGAGCGGAGTCACCTAGTGCAG”, the binding signal was 65100 fluorescence intensity (a.u.).

Turning to “TGTAACTATTCTCGCGACACGTACACACCAACACATAAACCGGAGTCACCTAGTGCAG”, the binding signal was 4520 fluorescence intensity (a.u.).

With “CGGGCACTCTCGTCTCCGACGTGAAGGCCCGAGATCACTGCGGAGTCACCTAGTGCAG”, the binding signal is 60900 fluorescence intensity (a.u.).

Consider “ACCACCACCTCGGCATCTCCTCGTCCTCGAGCCCAATACTCGGAGTCACCTAGTGCAG”, for which the binding signal is 3660 fluorescence intensity (a.u.).

Consider “GTTGACGGGGTTTGTGAGGTGTGGCGGTGACTTGGAAAGACGGAGTCACCTAGTGCAG”, for which the binding signal is 3540 fluorescence intensity (a.u.).

In the case of “AAAATTATGTTGTCATTTTAATATATTTGAATAATACATTCGGAGTCACCTAGTGCAG”, the binding signal was 3560 fluorescence intensity (a.u.).

For “GCGGCGCATCCAGGAGGTTGAGTCGAGCACGCCACCGCTGCGGAGTCACCTAGTGCAG”, the binding signal was 3420 fluorescence intensity (a.u.).

With “CATAATTTTAGGTATCGCTAGGATTTAATTTACACTGTAGCGGAGTCACCTAGTGCAG”, the binding signal is 3370 fluorescence intensity (a.u.).

“ATGGTGGTTGTGTCTTATATTTTGGAATGGAGGGACTTATCGGAGTCACCTAGTGCAG”: the binding signal is 21300 fluorescence intensity (a.u.).

“AATAAACCATGGTGTTTGTATTGGTGTGTTGGTGACTACGCGGAGTCACCTAGTGCAG”: the binding signal is 3880 fluorescence intensity (a.u.).

In the case of “TCGATCTGCACATGTGCACGCGCATGTGTCGTCGGCTTAGCGGAGTCACCTAGTGCAG”, the binding signal was 3230 fluorescence intensity (a.u.).

In the case of “CCGAGGCCCAATAAATTATGGGGTTGGCTCCAATAAATTACGGAGTCACCTAGTGCAG”, the binding signal is 3940 fluorescence intensity (a.u.).

As to “CAAAATACTCAAGCGGCGGCATTGTCATCTTCCTCCTCCCCGGAGTCACCTAGTGCAG”, the binding signal was 3550 fluorescence intensity (a.u.).

Turning to “ATATGAGATATTTCATATGCTGTTTATTGCTGCTGCCAGACGGAGTCACCTAGTGCAG”, the binding signal is 6080 fluorescence intensity (a.u.).

In the case of “TATAAAATTTCGCAATAACGACGAAAGTATTAAACGGACACGGAGTCACCTAGTGCAG”, the binding signal was 56200 fluorescence intensity (a.u.).

Take “AATATAGTGTTGTTTGGTACTATATCGAGTTGGATTAGTTCGGAGTCACCTAGTGCAG”: the binding signal was 3190 fluorescence intensity (a.u.).

“TTAGCAAGTGCCTATGTGAGGATATAGCAATATTTCAATGCGGAGTCACCTAGTGCAG”: the binding signal is 42200 fluorescence intensity (a.u.).

For the sequence “TAATGAATTAGGGCATTGGATGTACCAACTTATGTTATATCGGAGTCACCTAGTGCAG”, the binding signal was 23300 fluorescence intensity (a.u.).

Consider “ACGGGCCGTGCTTGGGCCAGCGGCTCGGCACGTGGGCCGGCGGAGTCACCTAGTGCAG”, for which the binding signal is 3480 fluorescence intensity (a.u.).
